PubChem BioAssay AID623877 (Johns Hopkins Ion Channel Center, 2012)
In all, about 340,000 compounds went through this assay and about 1,000 (0.29%) were called active.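 The calls were made as follows: active = fluorescence-ratio B-score plate-corrected deviation score at least 3 library SD below zero, with starting fluorescence score within 5 deviations; inactive = the rest.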 Many of the other results were omitted from the sample, so actives are more common in it than they were.

Molecular target: Anoctamin-1 (Mus musculus) (UniProt Q8BHY3)
Experiment: mouse ANO1 channel activation – cell-based, HTS, primary screen (AID 623877);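 as to B-score: channel opened by trigger with iodide after compound preincubation; score built on the fluorescence ratio of max minus min over baseline; more negative score means more quench and so TMEM16A activation or potentiation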
Settings: HEK293 TMEM16A/YFP-H148Q/I152L, iodide quench fluorescence, at 10 µM; hits give low values

Chain of Anoctamin-1 (Mus musculus) (Q8BHY3 whole entry, looked up): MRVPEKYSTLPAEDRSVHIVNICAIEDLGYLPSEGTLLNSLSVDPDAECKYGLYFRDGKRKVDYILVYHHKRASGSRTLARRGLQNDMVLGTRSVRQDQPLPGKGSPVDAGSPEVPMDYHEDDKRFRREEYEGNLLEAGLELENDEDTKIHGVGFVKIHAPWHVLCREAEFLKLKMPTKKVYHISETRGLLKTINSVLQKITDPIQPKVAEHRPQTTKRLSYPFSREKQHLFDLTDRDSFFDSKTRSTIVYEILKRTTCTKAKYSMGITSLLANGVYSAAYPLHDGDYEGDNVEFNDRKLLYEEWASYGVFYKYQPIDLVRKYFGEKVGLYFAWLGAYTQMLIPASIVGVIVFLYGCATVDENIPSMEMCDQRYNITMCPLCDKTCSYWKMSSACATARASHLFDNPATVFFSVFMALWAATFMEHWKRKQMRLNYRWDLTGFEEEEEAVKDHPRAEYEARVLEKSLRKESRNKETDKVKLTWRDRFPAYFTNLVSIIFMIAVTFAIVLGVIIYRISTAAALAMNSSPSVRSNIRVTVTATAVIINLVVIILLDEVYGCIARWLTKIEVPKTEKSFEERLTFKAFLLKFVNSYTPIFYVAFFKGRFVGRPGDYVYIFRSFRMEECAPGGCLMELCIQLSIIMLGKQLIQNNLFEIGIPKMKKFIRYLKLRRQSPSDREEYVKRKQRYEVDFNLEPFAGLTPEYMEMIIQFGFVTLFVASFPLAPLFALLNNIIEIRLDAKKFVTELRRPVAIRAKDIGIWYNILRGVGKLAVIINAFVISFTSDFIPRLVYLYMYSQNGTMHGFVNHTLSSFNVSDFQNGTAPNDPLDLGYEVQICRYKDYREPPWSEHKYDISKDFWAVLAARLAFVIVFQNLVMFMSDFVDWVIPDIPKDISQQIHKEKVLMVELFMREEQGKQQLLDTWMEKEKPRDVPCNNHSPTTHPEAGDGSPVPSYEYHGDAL

| SMILES | B-score |
| --- | --- |
| COc1ccc(Nc2nc(-c3cccnc3)nc3ccccc23)cn1 | -6.47 (active) |
| O=C(Nc1ccccc1-c1nnn(CC(=O)N2CCN(c3ccccc3)CC2)n1)c1cccs1 | inactive |
| CC(C)CCN1CCN(Cc2ccc(C(F)(F)F)cc2)CC1CCO (stereo not given) | inactive |
| CC(=O)C[C@@H](O)CC(=O)[C@H]1OC(=O)CCCCCCc2ccccc21 | -17.5 (active) |
| O=C(C1CCC1)N1CCN(S(=O)(=O)c2ccc([N+](=O)[O-])cc2)CC1 | inactive |
| CCCCCC(=O)NC(=S)NNC(=O)c1ccc([N+](=O)[O-])cc1 | inactive |
| C/C(=N\NS(=O)(=O)c1cccc([N+](=O)[O-])c1)c1cc2ccccc2o1 | inactive |
| COc1ccc(-c2ccnc(SCC(=O)N3CCOCC3)n2)cc1 | inactive |
| CCCCSc1[nH]c(=O)c(C(=O)OCC)cc1C#N | inactive |
| COc1ccc(-c2onc3ccc(C(C)=O)cc23)cc1 | -5.14 (active) |
| COc1ccc(C(=O)OCC(=O)NCC2CCCCC2)cc1S(=O)(=O)N1CCCc2ccccc21 | inactive |
| Cc1cc(C)cc(NC(=O)CN2C(=O)c3ccccc3C2=O)c1 | inactive |
| O=C(NCCCN1CCN(c2ccccc2F)CC1)C1CCC(=O)N1C1CCCCC1 (stereo not given) | inactive |
| O=C(c1ccc(Cl)c(S(=O)(=O)N2CCCCC2)c1)N1CCCCCC1 | inactive |
| COc1cc(C(=O)Nc2oc(-c3ccccc3)c(-c3ccccc3)c2C#N)cc(OC)c1OC | inactive |
| C#CCOCCOCCOCCNc1nc(N2CCN(C(=O)Cn3cc(CCCCN)nn3)CC2)nc(N2CCN(C(=O)[C@H](CCCCN)n3cc(CCC(=O)O)nn3)CC2)n1 | inactive |
| O=C(CCc1nnc2ccc(NCCCN3CCCC3=O)nn12)NCc1ccccc1Cl | inactive |
| O=C(CN1CCN(Cc2ccc(F)cc2Cl)C1=O)NCc1cccs1 | inactive |
| C=CCC1=C/C(=C\c2c(N)n3nc(CC(=O)N4CCOCC4)sc3nc2=O)C=C(OC)C1=O | inactive |
| COC(=O)c1ccc(C(NC(=O)OCc2ccccc2)/C(F)=C/[C@@H](C)C(=O)O)cc1 (stereo not given in full) | inactive |
| CN(C)S(=O)(=O)c1ccc(C(=O)NCCN=C2NS(=O)(=O)c3ccccc32)cc1 | inactive |
| COC1=NC2=NCCN2C(OC)=N1 | inactive |
| CCCCN1CCNC1=S | inactive |
| CC(C)[C@H](NC(=O)OCc1ccccc1)C(=O)OCc1ccccc1 | inactive |
| O=C(c1ccc(OC2CCN(C/C=C/c3ccc(F)cc3)CC2)cc1)N1CCCCC1 | inactive |
| O=C(O)CC1(CC(=O)Nc2cccc(C(F)(F)F)c2)CCCC1 | inactive |
| O=C(CN1CCCSc2ccccc21)N1CCN(S(=O)(=O)c2cccc(F)c2)CC1 | -45.3 (active) |

| SMILES | B-score |
| --- | --- |
| COc1ccc(NC(C(=O)Nc2cccc(C(C)=O)c2)c2ccccc2)cc1 (stereo not given) | inactive |
| CC(C[N+](C)(C)C)OC(N)=O (stereo not given) | inactive |
| COc1ccc(OC)c(NC(=O)CSc2nc(N)c(-c3ccccc3)c(=O)[nH]2)c1 | inactive |
| O=C(c1ccc2c(c1)C(=O)N(c1ccc(Cl)cc1)C2=O)N1CCN(c2ccccn2)CC1 | inactive |
| FC(F)(F)c1cccc(NC(=S)Nc2cccc(Cl)c2)c1 | -5.69 (active) |
| Cc1cc(C)c(-c2c(O)c3ccccc3n(C)c2=O)c(C)c1 | inactive |
| CCNC(=O)N1CCCC(C(=O)c2ccc(-c3ccccc3)cc2)C1 (stereo not given) | inactive |
| CC(Sc1nncn1C)C(=O)Nc1cc(C(F)(F)F)ccc1N1CCOCC1 (stereo not given) | inactive |
| Nc1ccc2[nH]c(=S)sc2c1 | inactive |
| CCc1ccc(NC(=O)Cn2nnc(C(=O)NCc3ccc(OC)cc3)c2N)cc1 | -25.9 (active) |
| Cc1cc(=O)n2nc(N3CCCC(C(=O)NCc4ccc(Cl)cc4)C3)sc2n1 (stereo not given) | inactive |
| CCOC(=O)c1cc(NC(=O)c2ccc(Cl)cc2)c(=O)oc1-c1ccccc1 | inactive |
| COc1cccc(C(=O)N2CCC(n3nccc3NC(=O)C3CCOC3)CC2)c1 (stereo not given) | inactive |
| COc1ccc(Cl)cc1C(=O)NNC(=O)c1nc2nc(C)cc(C)n2n1 | inactive |
| CCCOC(=O)CC1C(=O)NCCN1Cc1ccc(F)cc1 (stereo not given) | inactive |
| Cc1cc(C)n2nc(C(=O)N(C)C(c3ccccc3)c3ccccc3)nc2n1 | inactive |
| C=CCC[C@H](Cc1ccc(F)cc1)C(=O)OC[C@H](C)NC(=O)[C@H](CC=C)CC(=O)N(CCO)Cc1ccccc1 | inactive |
| O=C(NCCN1CCCC(O)C1)c1cc(COc2c(F)cccc2F)on1 (stereo not given) | inactive |
| N#CCSc1nn(-c2ccc(F)cc2)c(=S)s1 | inactive |
| CCn1c(COc2ccccc2)nnc1SCC(=O)Nc1ccc2c(c1)OCCO2 | -32.9 (active) |
| Cc1cc(C)c2c(c1)cc(C)c1nnc(SCC(=O)Nc3cc(C)on3)n12 | inactive |
| Cc1cccc(C)c1NC(=O)C1CCCN1C(=O)OC(C)(C)C (stereo not given) | inactive |
| N#CCC(=O)N/N=C/c1ccc(SCC(=O)Nc2ccccc2)o1 | inactive |
| Cc1ccc2nc(N3C(=O)C(O)=C(C(=O)c4ccco4)C3c3cccc(O)c3)sc2c1 (stereo not given) | inactive |
| COc1cccc(NC(=O)CN(C)C(=O)c2cc(C3CC3)nn2-c2ccccc2)c1 | inactive |
| CC(=O)Nc1ccc(C(=O)Nc2cc(S(=O)(=O)N3CCOCC3)ccc2N2CCOCC2)cc1 | inactive |
| Cc1ccc(NC(=O)CSc2nc(CSc3ccc(C)cc3)cc(=O)[nH]2)cc1 | -12.6 (active) |

| SMILES | B-score |
| --- | --- |
| Cc1ccc(CNC(=O)c2cccnc2Cl)cc1 | inactive |
| COc1ccc(CN2C(=O)C(C)S/C2=N/N=C/c2ccco2)cc1 (stereo not given) | inactive |
| CN(C)S(=O)(=O)c1ccc(N2CCCC2)c(C(=O)NCc2ccccc2)c1 | inactive |
| CCc1nnc(NC(=O)CSc2nc(SC)ns2)s1 | inactive |
| O=C(Nc1cccc(Cl)c1)C1CCCN(c2cnccn2)C1 (stereo not given) | inactive |
| CC(C)c1nc2oc3c(N4CCN(C)CC4)ncnc3c2c2c1CCC2 | inactive |
| Cc1noc(/C=C/c2ccco2)c1S(=O)(=O)N1CCC(C(=O)Nc2ccc(Cl)cn2)CC1 | inactive |
| Cc1cc(=O)[nH]c(SCC(=O)Nc2ccc(Br)cc2)n1 | inactive |
| CC1C(=O)NC(=O)C1c1ccccc1 (stereo not given) | inactive |
| CC[C@@H]1CCCCc2ccccc2[C@@H](C(=O)C[C@H](O)CC(C)=O)OC1=O | inactive |
| Cn1nccc1NS(=O)(=O)c1ccc(F)cc1 | inactive |
| COc1cc(NC(=S)NCc2ccc(S(N)(=O)=O)cc2)cc(OC)c1 | inactive |
| CCC(NC(=O)C1CCCC1)c1ccc(C)cc1 (stereo not given) | inactive |
| CCN(CC)CCOc1ccc2c(c1)C(=NNC(=O)c1ccccn1)c1cc(OCCN(CC)CC)ccc1-2 | inactive |
| CCOC(=O)C1(Cc2ccc(O)cc2)NC(c2ccccc2F)C2C(=O)N(C)C(=O)C21 (stereo not given) | inactive |
| CCOc1ccccc1NC(=S)NC(=O)CCc1ccccc1 | inactive |
| COc1ccc(NC(=O)CSc2nc(NS(=O)(=O)c3ccc(C)cc3)cc(=O)[nH]2)cc1 | inactive |
| CCCCC(=O)NNC(=S)NC(=O)C(c1ccccc1)c1ccccc1 | -5.16 (active) |
| CN(CCN1CCOCC1)Cc1nc(-c2ccc3c(c2)OCO3)no1 | -6.61 (active) |
| CCCC(C(=O)n1nc(C)cc1C)C(NS(=O)(=O)c1ccc(C)cc1)c1ccccc1 (stereo not given) | -8.83 (active) |
| CC(C)N(Cc1ccccc1)C(=O)COC(=O)c1cnccn1 | inactive |
| NS(=O)(=O)c1ccc(N=Cc2ccc(Br)s2)cc1 | inactive |
| CC(Sc1nnnn1C1CCCCC1)C(=O)O (stereo not given) | inactive |
| O=C(CC(O)(C(F)(F)F)C(F)(F)F)Nc1ccc(Cl)c(Cl)c1 | -12.9 (active) |
| Nc1ccc2c(c1)C(=Cc1cccnc1)c1ccccc1-2 | inactive |
| CCOC(=O)c1ccccc1NC(=O)COC(=O)CCC(=O)N1CCOCC1 | inactive |
| CCn1c(COc2c(C)cccc2C)nnc1SCc1nc2ccccc2c(=O)[nH]1 | -4.66 (active) |

| SMILES | B-score |
| --- | --- |
| Cc1c(C(=O)NNC(=O)c2ccncc2)oc2ccccc12 | inactive |
| Cc1ccc(S(=O)(=O)NC(C(=O)N2CCOCCOCCOCCOCC2)c2ccccc2)cc1 (stereo not given) | inactive |
| Cc1ccc(Cl)cc1N1CCN(C(=O)c2cccc3c(=O)c(C)c(-c4ccccc4)oc23)CC1 | inactive |
| Cc1noc(C)c1S(=O)(=O)NCCc1ccc(S(N)(=O)=O)cc1 | inactive |
| CCOC(=O)c1c(/N=C/C2C(=O)CC(C)(C)CC2=O)sc(C)c1C | inactive |
| Cc1cc(=O)n2nc(N3CCCC3C(=O)NCCCN3CC(C)CC(C)C3)sc2n1 (stereo not given) | -18.1 (active) |
| O=P(c1cccs1)(c1cccs1)c1cccs1 | inactive |
| C/C(=N\NC(=O)c1cccnc1)c1ccc(-n2ccnc2)cc1 | inactive |
| CSc1ccc(CNCCN2CCOCC2)cc1 | -9.5 (active) |
| Cc1ccccc1OCCC(=O)OCC(=O)NCCc1ccc(S(N)(=O)=O)cc1 | inactive |
| O=C(COC(=O)c1ccncc1)Nc1ccc2c(c1)OCO2 | inactive |
| CC(=O)OC(C)C[N+](C)(C)C (stereo not given) | -7.27 (active) |
| CN(CCC(=O)Nc1cc(S(=O)(=O)N(C)C)ccc1Cl)CC(=O)Nc1ccc(F)cc1 | inactive |
| CCOCCCNC(=S)N1CCC(NC(=O)C2CCCCC2)CC1 | inactive |
| Nn1c(SCC(=O)NC(=O)NC2CCCC2)nnc1-c1ccccc1F | inactive |
| CC1=CC(=NNS(=O)(=O)c2ccc([N+](=O)[O-])cc2)CC(C)(C)C1 | inactive |
| COC(=O)C[n+]1cccc2ccccc21 | -8.8 (active) |
| O=C(c1ccc(Cl)c(S(=O)(=O)N2CCCCCC2)c1)N1CCN(c2ccc(O)cc2)CC1 | -41.2 (active) |
| CC(=O)OCC1(O)CC23CCC4c5ccoc5CCC4(C)C2CCC1C3 (stereo not given) | -17.2 (active) |
| O=C(CNc1ccccc1N1CCCC1=O)Nc1cc(Cl)ccc1-n1cncn1 | inactive |
| COc1ccc(S(=O)(=O)N2CCCC2)c(C)c1C | inactive |
| O=C(NCCN1CCOCC1)c1cccc(S(=O)(=O)Nc2ccc(F)cc2)c1 | inactive |
| COc1ccccc1N1CCN(C(=O)c2ccc(Cl)c(S(=O)(=O)N3CCCC3)c2)CC1 | inactive |
| Cn1c(=O)c([N+](=O)[O-])c(Oc2ccccc2)c2ccccc21 | -29 (active) |
